Measurements taken from PubChem BioAssay (NCI).
About 83,000 compounds went through this panel and 20% of them were active in at least one assay; those are over-represented in the sample as a whole.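 Single-concentration screen, 48 h exposure, 96-well plates. Endpoint: percent growth. Below 10 = active.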 A number with no mark means an inactive call. Calls of active or inactive are those of the source.

Key:
Experiment in all cases: NCI-60 one-dose screen, 48 h (100 = growth as untreated, 0 = no growth, -100 = all killed)
Conditions in all cases: 10 µM unless noted
SR leukemia = test system: SR leukemia
RPMI-8226 leukemia = test system: RPMI-8226 leukemia
OVCAR-8 ovarian = test system: OVCAR-8 ovarian
OVCAR-5 ovarian = test system: OVCAR-5 ovarian
OVCAR-4 ovarian = test system: OVCAR-4 ovarian
SK-OV-3 ovarian = test system: SK-OV-3 ovarian
IGROV1 ovarian = test system: IGROV1 ovarian
OVCAR-3 ovarian = test system: OVCAR-3 ovarian
HS 578T breast = test system: HS 578T breast
NCI/ADR-RES ovarian = test system: NCI/ADR-RES ovarian

Structure (SMILES)	growth (SR leukemia)	growth (RPMI-8226 leukemia)	growth (OVCAR-8 ovarian)	growth (OVCAR-5 ovarian)	growth (OVCAR-4 ovarian)	growth (SK-OV-3 ovarian)	growth (IGROV1 ovarian)	growth (OVCAR-3 ovarian)	growth (HS 578T breast)	growth (NCI/ADR-RES ovarian)
C/C(=N\Nc1cc(C)nc2ccc(Br)cc12)c1ccc([N+](=O)[O-])cc1	1.78% (active)	27.5%	50.8%	111%	47%	84.1%	53.4%	26.8%	96.8%	
O=[N+]([O-])CC(c1ccccc1F)c1c[nH]c2ccccc12 (stereo not given)	30.2%	76%	78%	96%	97.3%	119%	68.6%	77.9%	77.2%	48.2%
C[C@H]1[C@H](C)CC[C@]2(C(=O)Nc3ccc4ncccc4c3)CC[C@]3(C)C(=CC[C@@H]4[C@@]5(C)CCCNC(C)(C)[C@@H]5CC[C@]43C)[C@H]12	-49.2% (active)	-42.3% (active)	-80.5% (active)	74.9%	27.8%	103%	-73.3% (active)	-45.1% (active)	-53.3% (active)	
CCCCCN1C=C/C(=C\C(=O)n2ccc3ccccc32)c2ccccc21	82.8%	73.7%	93.6%	93.7%	71.6%	78.5%	65.5%	86.4%	92.2%	
COc1ccc(C/C(=C(\C)c2ccc(OCCN3CCCC3)cc2)c2ccc(OCCN3CCCC3)cc2)cc1	-32.6% (active)	-20.6% (active)	64.9%	77.8%	81.5%	90.8%	64.1%	29%	66.7%	78.3%
N=C(N)c1ccc(OCCCCCCCCCCOc2ccc(C(=N)N)cc2)cc1	-60.4% (active)	-59.8% (active)	-74.5% (active)	-91.5% (active)	-95.8% (active)	-91.4% (active)	-80.7% (active)	-92.4% (active)	-56.9% (active)	87.1%
Cc1cc(C)c(S(=O)(=O)Oc2ccccc2[N+](=O)[O-])c(C)c1	15.7%	24.2%	29.8%	43.4%	42.9%	41.2%	30.2%	-24.1% (active)	-16.4% (active)	
CCNC(=O)Oc1ccc(/C(=C(\C)c2ccccc2)c2ccc(OCCN(CC)CC)cc2)cc1	26.1%	74.6%	78.3%	88.2%	80.8%	83.9%	84.3%	93.7%	69%	85%
COc1ccc(/C=C2\Oc3cc(OCCCN4CCCCC4)ccc3C2=O)cc1OC	-18.7% (active)	90.6%	94.4%	95.2%	89.4%	113%	93.9%	93%	92%	
Cc1cc2c(C(=O)NCC#N)cccc2n1-c1nc2c(c(NCc3ccccc3)n1)CCCC2	4.15% (active)	5.03% (active)	8.66% (active)	1.88% (active)	-8.8% (active)	-6.94% (active)	-22.1% (active)	-59.9% (active)	12%	
CCCCOc1ccc(/C(C)=N/Nc2cc(C)nc3ccc(Br)cc23)cc1	-8.75% (active)	57.9%	88.4%	113%	101%	89.4%	85.7%	101%	96.6%	
O=S(=O)(NCCCNc1nccc(-c2c(-c3cccc(F)c3)nc3sccn23)n1)c1cccc2ccccc12	62%	44.9%	38.5%	80.9%	40.2%	65.8%	22.3%	68.7%	55.9%	
CC(C)N1C(=O)S/C(=C2/SC(=O)N(C(C)C)C2=O)C1=O	103%	93.9%	104%	101%	97.4%	127%	98.9%	106%	99.7%	103%
CCSCC1CC(O)(c2ccccc2)CC(c2ccc(F)cc2)O1 (stereo not given)	-22% (active)	8.79% (active)	21.3%	86.6%	24.5%	25.9%	48.5%	-13% (active)	-14.8% (active)	
COc1ccc(/C=C/c2nc(Nc3ccc(Cl)cc3)c3ccccc3n2)cc1	-3.22% (active)	52.9%	61.4%	73.2%	60.2%	83.6%	75.9%	67.2%	70.5%	65.7%
COC(=O)CNC(=O)[C@]12CCC(C)(C)C[C@H]1C1=CC[C@@H]3[C@@]4(C)Cc5c([nH]c6ccccc56)C(C)(C)[C@@H]4CC[C@@]3(C)[C@]1(C)CC2	83.3%	77%	85.2%	95.4%	77%	82.6%	104%	93%	87.5%	
C=C1C(=O)O[C@H]2[C@H]1CC/C(COC(=O)NCc1c[nH]c3ccc(Br)cc13)=C\CC[C@@]1(C)O[C@@H]21	7.54% (active)	-29.2% (active)	-41.7% (active)	-20.7% (active)	4.97% (active)	86.9%	-46.8% (active)	-87.5% (active)	34.3%	
O=C(NCCNc1nccc(-c2c(-c3cccc(F)c3)nc3sccn23)n1)c1ccc(Cl)cc1	46.5%	62.4%	55.1%	88.3%	77.9%	80.9%	22.5%	75.7%	74.8%	74.3%
COc1cccc(-c2nc3occn3c2-c2ccnc(NCCNS(=O)(=O)c3cccc4ccccc34)n2)c1	110%	102%	97.4%	123%	102%	83.5%	89%	103%	105%	
COc1ccc(/C=C/c2nc(Nc3ccc(S(=O)(=O)NC(C)=O)cc3)c3ccccc3n2)cc1	53.9%	76.9%	76.2%	72.5%	79.4%	90.2%	91.6%	95.5%	82.8%	
COc1cc2c3c(c4c5ccccc5[nH]c4c2c(OC)c1OC)C(=O)N(CCN1CCOCC1)C3=O	21.5%	39.5%	31%	99.7%	70%	83.2%	53.9%	76.4%	66.6%	
COc1ccc(/C=N/NC(=O)c2cnn3c2NC(c2ccccc2)C3)cc1OC (stereo not given)	32.3%	83.2%	75.3%	92.1%	107%	78.9%	59.6%	18%	68%	
CNC(=O)c1cccc(Cn2nc(C)c(NC(=O)c3ccc(COc4ccc(C(F)(F)F)cc4C)cc3)c2C)c1	23.3%	27.3%	33.9%	100%	29.6%	70.9%	63.8%	34%	84.9%	
Nc1ccccc1NC(=O)c1ccc(-n2nc(-c3ccccc3)c3ccccc32)cc1	48.6%	-8.09% (active)	62.6%	87.1%	77%	107%	68.5%	72.6%	83.5%	
NS(=O)(=O)c1ccc(CCN2C(=O)C3C(C2=O)C2(Cl)C(Cl)=C(Cl)C3(Cl)C2(Cl)Cl)cc1 (stereo not given)	98.1%	53%	107%	98.2%	96.2%	115%	97.3%	108%	96.8%	98.7%
CNCCn1c(=O)c2cc(OC)c(OC)cc2c2ccc3cc4c(cc3c21)OCO4	-22.4% (active)	-27.6% (active)	10.2%	4.57% (active)	-10.9% (active)	-0.269% (active)	0.994% (active)	-6.33% (active)	4.39% (active)	
Cc1cccc(C)c1N=c1oc2ccc(Cl)cc2nc1-c1ccccc1O	51.9%	82.9%	91.4%	81.3%	78.4%	92.8%	88.3%	102%	84.3%	
COc1cc(OC)cc(C(=O)C[n+]2cccc3cc[nH]c32)c1	116%	106%	103%	98.9%	99.3%	104%	94.2%	106%	101%	
